Assay outcomes deposited in PubChem BioAssay by several laboratories.
IL1B cytotox: HUVEC cytotoxicity counter-screen, IL-1B stimulated | AID 845 | HUVEC cell count loss, Hoechst imaging | 94,000 compounds, 0.41% hits | cell count reduction, % at 2 µM;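 active = cell count reduction more than 3 SD above the screen-wide mean, cut at about 70% in these data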
NFkB transloc inh: blocks IL-1B driven NFkB nuclear translocation in HUVEC cells. HUVEC IL-1B NFkB p65 nuclear translocation imaging. inhibition, % at 2 µM. 94,000 compounds, 0.43% hits;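 active = inhibition above about 30% together with a positive call from visual inspection of the well image, limit read from the data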;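 note: nuclear over cytoplasmic p65 intensity ratio measured by imaging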
TNAP act DEA: human TNAP activation, intermediate phosphate acceptor; 64,000 tested, under 10 active; activation factor at 20 µM; purified TNAP, CDP-star luminescence, 100 mM DEA, 30 min; stronger effect = higher value; scale: 0 levamisole-inhibited, 1 vehicle-only enzyme; P05186;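 active = activation factor of at least 2 at 20 µM, relative to controls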
Target sequence (P05186 whole entry, looked up): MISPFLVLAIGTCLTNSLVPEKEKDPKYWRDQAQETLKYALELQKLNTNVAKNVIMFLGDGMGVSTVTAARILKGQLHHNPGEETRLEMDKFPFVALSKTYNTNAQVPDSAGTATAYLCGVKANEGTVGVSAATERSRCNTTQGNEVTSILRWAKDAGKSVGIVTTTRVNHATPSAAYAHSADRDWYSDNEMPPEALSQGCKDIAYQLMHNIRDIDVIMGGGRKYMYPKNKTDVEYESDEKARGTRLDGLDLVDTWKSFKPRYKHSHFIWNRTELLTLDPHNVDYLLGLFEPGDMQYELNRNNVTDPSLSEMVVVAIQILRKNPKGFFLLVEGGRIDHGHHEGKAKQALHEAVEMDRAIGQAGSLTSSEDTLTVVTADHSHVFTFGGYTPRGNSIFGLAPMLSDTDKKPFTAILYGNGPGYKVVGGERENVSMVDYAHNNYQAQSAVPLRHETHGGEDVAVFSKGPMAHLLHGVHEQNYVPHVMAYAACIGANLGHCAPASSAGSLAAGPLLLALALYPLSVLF
IL1B NFkB pot: enhances IL-1B driven NFkB nuclear translocation; HUVEC IL-1B NFkB p65 nuclear translocation imaging; activation, % at 2 µM; 94,000 compounds, 0.3% hits;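 active = activation above 40%, about the mean plus 3 SD, also judged a hit on visual image review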;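 note: percent activation is computed from the nuclear over cytoplasmic p65 intensity ratio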
PLAP act: activates human placental alkaline phosphatase | purified PLAP enzyme, luminescent substrate read-out; stronger effect = higher value | activation fold at 20 µM | 96,000 compounds, 1.2% hits | P05187 | AID 696; in the data active = activation fold above about 2
Numbers stand for hits; – = inactive; · = not tested or not shown. Sampled rows, rich in hits. Any-hit rate of the full collection: about 2.1%.

SMILES	IL1B cytotox	NFkB transloc inh	TNAP act DEA	IL1B NFkB pot	PLAP act
O=c1[nH]c2ccc(Cl)cc2c(-c2ccccc2)c1CN1CCOCC1	–	–	–	113	–
Cc1cc(Cl)ccc1NC(=S)NCCC(c1ccccc1)c1ccccc1	–	–	·	–	–
O=c1[nH]c(-c2ccccn2)nc2ccccc12	–	–	–	–	2.4
COC(=O)C1=CNC=C(C(=O)OC)C1c1ccc(C(=O)OC)cc1	·	·	–	·	2
COC(=O)C1=C(C)N(c2ccc(Cl)c(Cl)c2)C(=O)C1	–	–	–	55.4	·
CCC(=O)c1ccc(N2CCOCC2)c(F)c1	–	–	·	–	·
CNC(=O)NC1CCCc2ccccc21 (configuration not stated)	–	–	–	–	–
COCCCn1cc(C(=O)c2cc(OC)ccc2OCC(=O)Nc2cc(C)on2)cc(C#N)c1=O	–	–	·	–	–
Nc1ncnc2nc(SCc3ccccc3)[nH]c12	–	–	–	–	2
Cc1ccc(C)c(NC(=S)c2ccccn2)c1	–	–	·	–	–
Clc1cccc(-c2nnc(SCc3nc4ccccc4[nH]3)n2Cc2ccco2)c1	–	–	–	–	2.2
COc1ccccc1Nc1nc2ccccc2[nH]1	–	–	–	–	–
COc1ccccc1C1C(C#N)=C(N)Oc2cc(C)n(CCCn3ccnc3)c(=O)c21 (configuration not stated)	–	–	–	–	2
COc1ccc(C(NC(C)=O)c2ccc3cccnc3c2O)c(OC)c1 (configuration not stated)	·	·	–	·	2.4
COC(=O)C1=C(C)N(C)C(C)=C(C(=O)OC)C1c1ccc(C(=O)OC)cc1	–	–	–	–	–
O=C(Nc1ccc(N2CCN(C(=O)c3ccco3)CC2)c(Cl)c1)c1cccs1	–	–	–	–	–
CN(c1ccccc1C(=O)Nc1ccc(S(=O)(=O)N2CCCC2)cc1)S(C)(=O)=O	–	–	·	–	–
C=CCn1c(SCC(=O)N2CCc3ccccc3C2)nc2ccccc2c1=O	–	–	·	–	–
Cc1occc1C(=O)NC1CCCc2ccccc21 (configuration not stated)	79.5	–	–	–	–
CCCN(Cc1cc2ccc(C)cc2[nH]c1=O)S(=O)(=O)c1ccccc1	–	–	·	–	–
O=c1cc(CSc2nnc(Nc3ccccc3)s2)nc2sccn12	–	–	·	–	–
COc1cc(-c2nnc(SCC(=O)c3ccc(C)cc3)o2)cc(OC)c1OC	–	42	–	–	–
COc1cc(S(=O)(=O)N2CCCCC2)ccc1NC(=O)c1ccccc1Cl	–	46.9	·	–	·
C=CCNc1nc(N)c(C(=O)Nc2cc(C)on2)s1	77.2	–	–	–	–
COC(=O)c1ccccc1NC(=O)CSc1nnnn1-c1ccc(C)cc1C	–	–	–	–	–
SMILES	IL1B cytotox	NFkB transloc inh	TNAP act DEA	IL1B NFkB pot	PLAP act
CCc1ccc(N/C(SCc2ccccc2C)=C(/C#N)C(=O)NCc2ccco2)cc1	–	–	·	–	–
COc1ccc2[nH]c(=S)[nH]c2c1	–	–	–	–	2.6
Cc1ccc(SC(CC(=O)c2ccc(C)cc2)C(=O)O)cc1 (configuration not stated)	–	–	·	–	–
CCN(CC)C(=O)Cn1cnc2sc(C(=O)Nc3cc(OC)c(OC)c(OC)c3)c(C)c2c1=O	–	–	·	42	–
OCCN1CCN(Cc2cc(Cl)c3cccnc3c2O)CC1	–	–	·	–	2.2
O=C(c1cc2n(n1)C(C(F)(F)F)CC(c1ccco1)N2)N1CCc2ccccc2C1 (configuration not stated)	74.6	–	–	–	–
O=C(NCCOc1nc(N2CCOCC2)nc(N2CCOCC2)n1)Nc1ccccc1	–	–	·	–	–
O=c1c2[nH]c3ccccc3c2ncn1Cc1cccnc1	–	–	–	50	–
COc1ccc2nc(Nc3nc(C)c(CCC(C)C)c(=O)[nH]3)nc(C)c2c1	–	–	–	–	2.3
COc1ccc2nc(Nc3nc(CSc4nnnn4-c4ccccc4)cc(=O)[nH]3)nc(C)c2c1	–	–	·	–	2.2
FC(F)Oc1ccc(NC(=S)NCc2ccccc2)cc1Cl	–	30.5	·	–	–
Cc1ccc(NC2=NC3(CCCCC3)N=C(N)N2)c(C)c1	–	96.9	–	–	2.2
O=C(Oc1ccc(Cl)c2cccnc12)N1CCOCC1	–	–	–	–	–
COc1cc(/C=N/NC(=O)c2c(-c3ccccc3)noc2C)ccc1O	–	–	·	–	–
Cc1nc2ccccc2c(=O)[nH]1	–	–	·	–	–
CCCC(=O)c1ccc(N2CCOCC2)c(F)c1	–	–	–	–	2.1
Cn1c(=O)[nH]c(=O)c2c1nc(N1CCOCC1)n2CCSc1nc2ccccc2[nH]1	–	–	·	–	–
COc1cccc(C(=O)CSc2nnc(-c3cc(OC)c(OC)c(OC)c3)o2)c1	–	–	–	–	–
c1ccc2[nH]c(NC3=NCCC3)nc2c1	–	–	–	–	2.1
Cc1cc(C)cc(OCC(=O)NNC(=O)c2cc(C)[nH]n2)c1	–	–	·	–	2.7
Cc1cccc(-c2noc(CCC(=O)NCC3CCCO3)n2)c1 (configuration not stated)	–	–	·	–	–
O=C(NCc1ccccc1)N1CCn2c(nc3ccccc32)C1	–	–	–	–	·
Cc1cc(-c2ccccc2)nc(N2CCC(C(=O)NCC3CCCCC3)CC2)n1	–	–	·	–	·
CSC1=Nc2sc3c(c2C2=NCCN12)CC(C)(C)OC3	·	·	–	·	·
CCC(C)[C@H](N)c1nnc(SCC(=O)Nc2cccc(Cl)c2)o1 (some centres not stated)	–	–	–	–	2.5
SMILES	IL1B cytotox	NFkB transloc inh	TNAP act DEA	IL1B NFkB pot	PLAP act
COc1ccc(N2C(=O)NC(NC(=O)c3ccncc3)(C(F)(F)F)C2=O)cc1 (configuration not stated)	–	–	·	–	–
Cc1ccc(C(O)c2nc3ccccc3n2C(C)C)cc1 (configuration not stated)	–	–	–	–	2.6
CCSC1=C(C#N)C(c2ccc3c(c2)OCO3)C2=C(CCCC2=O)N1 (configuration not stated)	–	–	·	66	–
Clc1ccc(Nc2ccc(-n3ccnc3)nn2)cc1Cl	–	–	·	–	–
COCCOC(=O)C1=C(C)N=C2SCCC(=O)N2C1c1cc(Br)ccc1OC (configuration not stated)	·	·	–	·	·
COc1cc(NC(=O)c2cnn3c(C)cc(C)nc23)c(OC)cc1Cl	–	–	–	–	–
CC(=O)N1CCc2cc(S(=O)(=O)NCCC3=CCCCC3)ccc21	–	–	–	–	·
O=C(OCc1cccc2ccccc12)c1ccc2c(=O)[nH]c(CN3CCOCC3)nc2c1	–	–	–	–	–
CC(C)CC(NS(=O)(=O)c1ccc2c(c1)oc(=O)n2C)C(=O)N1CC=C(c2ccccc2)CC1 (configuration not stated)	–	–	–	–	2.5
